Screening results from PubChem.
gsp agonist: activates gsp, the McCune-Albright syndrome mutation. 340,000 tested, 0.13% active. Potency, µM (series often up to 76.9 µM), without a hit: at the highest dose activation (cAMP increase), usual class: activators. gsp mutant cells, cAMP HTRF, 30 min. AID 624287; active = well fitted activation curve with a large enough effect; inconclusive = small, poorly fitted or top-dose-only effect, or another doubt; inactive = no such curve, though single readings can be large or run the other way; cell line not stated here;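 also: phosphodiesterase inhibitor Ro 20-1724 added with compounds to block cAMP breakdown; potency is read from the fitted curve at half-maximal effect; nearly all actives have a fitted effect of over 60% in size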
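Cells stably selected in G418 were plated at 2000/well, grown 16-24 hr, then given compounds in DMSO with the PDE inhibitor […] (300 uM solution added) for 30 min at 37C; cAMP was read by HTRF.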
gsp antag: gsp mutant antagonism | gsp-mutant cells, cAMP HTRF, 30 min | AID 624288 | Potency, µM (titrated, usually from 76.9 µM), without a hit: top-dose activity change, negative = inhibition, hits mostly inhibitors | 340,000 tested, 0.4% active; calls by dose curve; cell line not stated here;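 also: intracellular cAMP measured with PDE inhibitor Ro 20-1724 present during compound exposure; potency is read from the fitted curve at half-maximal effect; % is scaled to controls: 0 for no effect and ±100 for the full control effect; nearly all actives have a fitted effect of over 65% in size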
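Cells in G418 medium, seeded 16-24 h, 37C; buffer exchange to DPBS + 1 mM CaCl2, 0.5 mM MgCl2, 0.05% BSA; cpds in DMSO + […] (300 uM stock), 30 min 37C; HTRF cAMP detection.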
pAkt inh: Akt phosphorylation inhibition. 360,000 tested, 0.32% active. activity change, % for hits at 50 µM. Neuro2A IGF-stimulated pAkt S473 HTRF, 20 min; hits give low values; in the data active = activity change below about -80%; inconclusive = mostly about -51% to -80%; also: % is scaled to controls: 0 for no effect and ±100 for the full control effect
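Single-point screen (50 µM final compound) in Neuro2A cells stimulated 20 min with 6 nM IGF at 37 deg C. After lysis, Ser473-phosphorylated Akt read by HTRF (ex 330 nm, em 615/665 nm) as the 665/615 ratio.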
RXFP1 antag: antagonists of human relaxin receptor RXFP1 | HEK293-RXFP1, relaxin-stimulated cAMP HTRF, 30 min; hits give low values | activity change, negative = inhibition, % at 57.5 µM | 350,000 tested, 0.59% active | AID 1259400;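 active = activity change of -60% or lower, but not beyond a set lower limit; inconclusive = change between -60% and -40%, or beyond the set limit; inactive = change above -40%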; also: % is scaled to controls: 0 for no effect and ±100 for the full control effect
Target sequence (Q9HBX9 whole entry, looked up): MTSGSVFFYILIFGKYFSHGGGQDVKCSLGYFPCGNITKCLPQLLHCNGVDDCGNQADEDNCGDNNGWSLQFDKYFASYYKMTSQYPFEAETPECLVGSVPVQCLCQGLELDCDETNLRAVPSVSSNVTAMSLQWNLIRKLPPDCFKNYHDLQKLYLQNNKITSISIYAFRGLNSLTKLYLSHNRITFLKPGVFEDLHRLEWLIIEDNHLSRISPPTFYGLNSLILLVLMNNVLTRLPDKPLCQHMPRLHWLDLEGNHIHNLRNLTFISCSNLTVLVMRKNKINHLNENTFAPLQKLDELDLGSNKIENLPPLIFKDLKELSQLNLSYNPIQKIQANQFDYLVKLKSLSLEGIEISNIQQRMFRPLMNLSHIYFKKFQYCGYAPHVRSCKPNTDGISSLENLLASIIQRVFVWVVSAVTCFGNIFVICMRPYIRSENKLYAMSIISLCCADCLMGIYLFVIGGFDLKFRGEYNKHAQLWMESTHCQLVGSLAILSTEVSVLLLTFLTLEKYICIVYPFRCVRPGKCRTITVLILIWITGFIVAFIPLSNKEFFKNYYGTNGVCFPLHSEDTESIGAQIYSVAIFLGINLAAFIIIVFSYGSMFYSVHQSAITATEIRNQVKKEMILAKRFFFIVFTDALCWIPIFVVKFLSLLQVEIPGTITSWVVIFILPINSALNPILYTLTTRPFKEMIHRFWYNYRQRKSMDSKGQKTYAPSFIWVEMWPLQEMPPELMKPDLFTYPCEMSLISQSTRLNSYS
RXFP1 agonist: agonists of human relaxin receptor RXFP1; Q9HBX9; HEK293T-RXFP1 cAMP TR-FRET, 30 min; response scale: percent of porcine relaxin response, buffer zero; Potency, µM (titrated, usually from 57.5 µM), inactives show at the highest dose activation, usual class: activators; 370,000 tested, 0.3% active; AID 2676; active = well fitted activation curve with a large enough effect; inconclusive = small, poorly fitted or top-dose-only effect; also: potency is read from the fitted curve at half-maximal effect; % is scaled to controls: 0 for no effect and ±100 for the full control effect; nearly all actives have a fitted effect of over 60% in size
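HEK293 cells stably expressing RXFP1, treated 30 min at 37C with compounds plus PDE4 inhibitor Ro 20174; cAMP measured by HTRF TR-FRET. Normalized to buffer and 29 nM porcine relaxin; EC50 by Hill fit.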
Active calls of the source: *; i = inactive; ? = inconclusive; . = no result given; ! = a repeat was not active; [ ] = another dose, or the depositor's remark. An excerpt weighted towards active compounds, which were near 1.2% of everything screened.

SMILES | gsp agonist | gsp antag | pAkt inh | RXFP1 antag | RXFP1 agonist
Cc1cc(C)n(-c2nc(Nc3ccccc3C(F)(F)F)nc(-n3nc(C)cc3C)n2)n1 | 5.9% | 28.2µM* | i | ? | 1.8%
O=C(CCCN1CCN(c2ccc(F)cc2)CC1)NC1c2ccccc2CSc2ccccc21 (stereo unspecified) | . | . | . | -27.4 | .
CCN1CCc2c(sc(NC(=S)NC(=O)c3ccc(Cl)cc3)c2C(N)=O)C1 | 11.3%[15.4 µM] | -18.0% | i | -110.3* | -6.1%
CC(C)OC(=O)OCOP(=O)(CO[C@H](C)Cn1cnc2c(N)ncnc21)OCOC(=O)OC(C)C | . | . | . | 10.5 | .
N[C@H](C(=O)O)c1ccc(O)cc1 | . | . | . | -12.6 | .
Cc1ccc(-c2n[nH]c(=S)c3ccccc23)cc1 | ? | -4.6% | i | -0.1 | 15.7%
CC(C)N(CCCNC(=O)Cn1ncc2c([nH]c3ccccc32)c1=O)Cc1ccccc1 | ? | 9.5% | i | -74.8*! | 1.4%
Cc1ccc(C)c(N2CCN(C(=O)C3CCCN(S(=O)(=O)c4ccc5c(c4)oc(=O)n5C)C3)CC2)c1 (stereo unspecified) | . | . | . | . | -0.1%
Cc1nc2ccc(NC(=O)c3ccc(Br)o3)cc2s1 | -1.4%[15.4 µM] | 1.0% | i | -91.8* | -0.7%
O=C1c2ccccc2C(=O)C1c1ccnc2ccccc12 | -18.3% | -1.5% | -122.4%* | 9.5 | -4.0%
CCc1ccc2oc(=O)cc(CN3CCN(c4ccc(F)cc4)CC3)c2c1 | 1.0% | -12.4%[15.4 µM] | i | -14.6 | 4.1%
COc1ccnc2c1CCCCC2S(=O)c1nc2ccccc2[nH]1 (stereo unspecified) | . | . | . | -13.2 | .
CCCCCS(=O)(=O)c1oc(-c2cccs2)nc1S(=O)(=O)c1ccc(C)cc1 | . | . | . | 5.4 | -0.2%
COc1ccc(-c2nn(C)c3sc(C(=O)Nc4cccc(F)c4)cc23)cc1OC | . | . | . | -8.0 | 5.5%
OC(COc1ccccc1Br)CN1CCNCC1 (stereo unspecified) | -2.8% | 8.5% | i | -1.1 | -0.7%
N#Cc1c(-c2ccc([N+](=O)[O-])cc2)nc2n(c1=O)CCS2 | 14.1µM* | -5.7% | i | 7.7 | 24.1%
Cc1ccc(CNC(=O)CCc2nnc3ccc(N4CCC5(CC4)OCCO5)nn23)cc1 | ? | 3.9% | . | 15.7 | 17.8µM*
Cc1cccn2c(=O)c3cc(C(=O)NCc4ccc(F)cc4)c(=N)n(CC4CCCO4)c3nc12 (stereo unspecified) | ? | -10.5% | . | 9.6 | ?
CCN(CC)CCCN(c1ccccc1)C1Cc2ccccc2C1 | . | . | . | -11.5 | .
CC(=O)O[C@]1(C(C)=O)CC[C@H]2[C@@H]3C=C(Cl)C4=CC(=O)CC[C@]4(C)[C@H]3CC[C@@]21C | . | -20.1% | i | -83.4* | 0.2%
COc1cc(C)c(Cl)cc1S(=O)(=O)NCCc1c(C)[nH]c2ccccc12 | . | . | . | -19.2 | -0.3%
CCOC(=O)c1ccc(Nc2nnc(C(C)(C)C)c(=O)[nH]2)cc1 | 2.1% | 39.8µM* | i | -10.1 | 0.8%
CCCNC(=O)N1CCCN(S(=O)(=O)c2ccc3c(ccn3CC)c2)CC1 | . | . | . | . | -1.1%
CCOc1ccccc1CNC(=O)CCn1ccc2cc(S(=O)(=O)N3CCC(C)CC3)ccc21 | . | . | . | -12.8 | 0.5%
Cc1nn(CCCC(=O)NCc2ccc(F)cc2)c(=O)c2nccn12 | ? | 22.5% | i | 0.0 | 28.2µM*
SMILES | gsp agonist | gsp antag | pAkt inh | RXFP1 antag | RXFP1 agonist
O=C(Cc1ccccc1)N/N=C/c1cc(Br)cc(Cl)c1O | 12.1%[15.4 µM] | -12.7% | i | -62.8* | 9.7%
CN1C(=O)c2ccccc2Sc2ccc(NC(=O)N3CCN(c4ccc(F)cc4)CC3)cc21 | . | . | . | -17.3 | 7.8%
CCOc1cc(-c2ccc(OC(=O)c3ccc(C)cc3)c(OC)c2)cc(=O)c2c(C)oc(C)c12 | . | . | . | -64.1* | 0.7%
Cc1cccc(CN2C(=O)c3ccccc3Sc3ccc(C(=O)N4CCCC4)cc32)c1 | . | . | . | -112.4* | 3.2%
CCOc1cccc(OCCCCN2CCOCC2)c1 | -44.7% | 2.3% | -108.2%* | -5.4 | 3.6%
COc1ccc(C2C(C(=O)c3cccs3)=C(O)C(=O)N2c2nnc(C)s2)cc1OC (stereo unspecified) | 3.6% | -4.3% | i | 28.5 | 4.8%
CC1CCN(S(=O)(=O)N2CCC(C(=O)NCc3ccccc3Cl)CC2)CC1 | . | . | . | -17.5 | -1.2%
CCCCn1c(N2CCC(Cc3ccccc3)CC2)nc2c1c(=O)[nH]c(=O)n2C | 14.9% | 8.9% | i | -90.2* | 0.9%
Cc1ccc(NC(=O)CC2CS(=O)(=O)CC2CC(=O)Nc2ccc(C)c(C)c2)cc1C (stereo unspecified) | 22.5% | 6.2% | -121.2%* | -2.3 | 3.2%
O=C(Nc1sc2c(c1C(=O)O)CCC2)c1ccccc1 | 2.5% | 22.4µM* | i | -6.1 | 1.1%
Cc1cccc(C(=O)N(Cc2ccco2)Cc2ccccc2F)c1 | . | . | . | -71.9* | -2.8%
O=C(CS)Nc1ccc2ccccc2c1 | -8.8%[15.4 µM] | 4.9% | i | -101.9* | 1.8%
COc1ccc(NC(=O)CCCc2nnc3n(C(C)C)c(=O)c4sccc4n23)cc1Cl | . | . | . | -5.9 | 5.9%
CCCN1C(=O)C2(OCCO2)c2cc(Cl)ccc21 | -4.8% | -5.6% | i | -9.2 | -0.2%
CCCN1C(=O)CN(C2CCCCCC2)C(=O)C1c1ccc(OCC)c(OC)c1 (stereo unspecified) | . | . | . | 2.6 | 0.6%
CCCCNC(=O)CNC(=O)c1cccs1 | -23.4% | 8.9% | . | -1.0 | -0.8%
CCN(CC)c1nc(-c2nn[nH]n2)nc(N(CC)CC)n1 | ? | 39.8µM* | i | 0.1 | 2.5%
C=CC(=O)N1C/C(=C/c2ccc(F)cc2)C(=O)/C(=C\c2ccc(F)cc2)C1 | 10.3% | 4.9% | i | -79.8* | .
COC(=O)c1sc(N2C(=O)C(O)=C(C(=O)c3ccc(C)o3)C2c2ccco2)nc1C (stereo unspecified) | 25.9%[15.4 µM] | -10.9% | i | -6.4 | -5.9%
O=[N+]([O-])c1cccc(S(=O)(=O)Nc2nc3ccccc3nc2Nc2cccc(S(=O)(=O)N3CCCCC3)c2)c1 | -15.6% | 17.8µM* | i | -8.0 | -0.1%
O=C1C2CCCN2C(c2ccc(Br)cc2)N1c1ccc(F)cc1 (stereo unspecified) | -5.3% | 50.1µM* | i | . | 0.8%
CC1=Nn2c(nnc2-c2ccco2)SC1 | -15.7% | 1.5% | -102.4%* | -8.3 | 2.5%
Cc1ccccc1Cn1c2ccccc2c2cnn(CC(=O)NCCc3ccccc3)c(=O)c21 | . | . | . | 6.8 | -5.5%
O=C1C=C(N2CCCCCC2)C2(CCCCC2)O1 | 7.6% | -3.9% | i | -61.4* | -1.0%
O=[N+]([O-])c1ccc(CSc2nnc3ccccn23)cc1 | 17.8µM* | 1.2% | i | -0.8 | 16.8%
